Compound activity from PubChem.
3T3 cytotox – cytotoxic compounds in NIH 3T3 cells; NIH 3T3 viability, CellTiter-Glo ATP luminescence, 48-72 h; actives 4.3% (n = 94,000); Potency, µM (series often up to 96.7 µM), for the others: at the highest dose activity change, negative = cytotoxicity, actives largely listed as inhibitors; also: nearly all actives have a fitted effect of over 55% in size
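NIH 3T3 cells at 400 cells/well received 23 nL of compound by pintool and were incubated 48 or 72 h at 37 °C. Viability was read as ATP-coupled CellTiter-Glo luminescence.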
FLuc inh – blocks purified firefly luciferase enzyme activity; actives 2.5% (n = 76,000); Potency, µM (titrated, usually from 115 µM), usual class: inhibitors; P08659; purified P. pyralis luciferase, luminescence, biochemical; also: nearly all actives have a fitted effect of over 65% in size
Target sequence (P08659 whole entry, looked up): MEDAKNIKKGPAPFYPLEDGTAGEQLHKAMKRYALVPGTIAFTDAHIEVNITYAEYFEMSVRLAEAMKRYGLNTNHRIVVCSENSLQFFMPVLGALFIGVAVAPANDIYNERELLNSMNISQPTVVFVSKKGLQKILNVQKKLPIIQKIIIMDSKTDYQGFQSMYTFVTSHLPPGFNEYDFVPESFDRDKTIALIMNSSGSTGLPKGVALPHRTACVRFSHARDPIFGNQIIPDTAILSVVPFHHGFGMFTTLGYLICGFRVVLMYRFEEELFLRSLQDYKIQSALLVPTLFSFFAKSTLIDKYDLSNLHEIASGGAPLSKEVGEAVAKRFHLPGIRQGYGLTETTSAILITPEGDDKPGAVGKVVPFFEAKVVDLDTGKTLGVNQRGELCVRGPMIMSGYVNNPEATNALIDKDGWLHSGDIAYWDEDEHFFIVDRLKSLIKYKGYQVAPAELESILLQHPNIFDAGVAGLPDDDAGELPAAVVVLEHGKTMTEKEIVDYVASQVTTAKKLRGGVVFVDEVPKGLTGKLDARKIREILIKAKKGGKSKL
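Luminescence read by CCD imager after adding enzyme (10nM final) to wells holding compound, titrated in qHTS. Substrates 10uM each D-luciferin and ATP; buffer 50mM Tris acetate pH 7.5, 10mM Mg acetate, Tween-20, BSA.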
NPR1 antag – antagonists of human natriuretic peptide receptor Npr1. P16066. HEK293 hNpr1 GloSensor cGMP, ANP-stimulated luminescence. Potency, µM (highest dose often 46.3 µM), without a hit: at the highest dose activity change, negative = inhibition, actives largely listed as inhibitors. actives 1.6% (n = 76,000). AID 1347048; calls by dose curve; also: nearly all actives have a fitted effect of over 60% in size
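Compound pre-incubated 30 min at room temperature on GloSensor-loaded HEK293 cells stably carrying hNpr1 and the pGS-40F cGMP biosensor. Stimulation uses hNppA at 0.1 nM final; luminescence is taken at baseline and 20 min post-agonist.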
HEK cytotox – kills HEK 293 cells. HEK 293 viability, ATP luminescence (CellTiter-Glo), 48-72 h. Potency, µM (doses to about 115 µM), for inactives: top-dose activity change, negative = cytotoxicity, actives largely listed as inhibitors. actives 6.6% (n = 94,000). AID 1345083; also: nearly all actives have a fitted effect of over 60% in size
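CellTiter-Glo luminescence (cellular ATP) was read after 48 or 72 hr of compound exposure at 37 degree Celsius. Cells were HEK 293 plated at 250 cells/well.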
An asterisk follows results filed as active; i = inactive; ? = inconclusive; · = no result given; ! = not confirmed by another sample; [ ] = dose if it differs, or a comment. An excerpt weighted towards active compounds, which were near 11% of everything screened. Unless noted, calls follow the shape of the dose curve; as a rule, active = well fitted curve in the direction sought with a large enough effect; inconclusive = small, poorly fitted or top-dose-only effect, or another doubt; inactive = no such curve, though single readings can be large; an effect the other way counts as inactive or inconclusive. % is scaled to controls: 0 for no effect and ±100 for the full control effect; potency is read from the fitted curve at half-maximal effect.

SMILES	3T3 cytotox	FLuc inh	NPR1 antag	HEK cytotox
COc1cc2c(cc1OC)C(C[C@H]1CN(S(=O)(=O)c3cccs3)CC[C@H]1CC(=O)O)=NCC2	-6%	i	1%	?
O=C(c1ccncc1)N1CCCN(CCn2nc3n(c2=O)CCCC3)CC1	-5%	·	·	-7%
Fc1cc(Nc2ncc(-c3ccccc3)c3c2OCC3)cc(N2CCOCC2)c1	?	i	1%[70.6 µM]	?
O=C(CN1CCCCCC1)NCC1Cn2cccc2C(=O)N1Cc1ccccc1 (centres undefined)	2%	i	-14%	-13%
O=C(NCC1CN(CC2CC2)CC12CN(c1ccccc1)C2)Nc1ccccc1 (centres undefined)	100µM*	i	-1%[70.6 µM]	?
O=C(NCc1ccccn1)c1ccc2nnc(Cc3ccco3)n2c1	-13%	·	·	1%
COc1ccccc1-c1[nH]nc2ncc(-c3cccnc3OC)nc12	10µM*	i	-1%[70.6 µM]	10µM*
C#CCNC(=O)c1ccc2nc(-c3cccnc3)oc2c1	-10%[138 µM]	·	·	-21%[172 µM]
O=C(NCc1cccc(F)c1)C1CCCN(c2nccc(Nc3ccccc3F)n2)C1 (centres undefined)	28µM*	·	·	?
Cc1ccc(-c2cccc(CN3CCCC(NC(=O)Nc4ccccc4F)C3)c2)cc1Cl (centres undefined)	28µM*	·	·	18µM*
O=C(NCc1cccc(F)c1)C1CCCCN1Cc1ccc(-c2ccsc2)cc1 (centres undefined)	28µM*	·	·	40µM*
O=C(NC1CCCN(c2cc(-c3ccc(F)cc3)[nH]n2)C1)c1ccc(Br)o1 (centres undefined)	?	?	-21%	32µM*
COc1ccc(NC(=O)Cn2c(N3CCN(c4ccccc4)CC3)nc(C)cc2=O)cc1Cl	?	i	-15%	?
O=C1CC2(CCN(C(=O)C3CCCN(C(=O)C4CC4)C3)CC2)Oc2ccccc2N1 (centres undefined)	-15%	·	·	-3%
O=C(NCCCc1ccccc1)c1n[nH]c2c1CN(C(=O)c1ccc(F)cc1F)CC2	?	i	2%	79µM*
CCS(=O)(=O)N1CCC2(CC1)c1[nH]c3ccccc3c1CCN2C	-32%	i	-1%	?
O=C(NCC1CCCO1)c1ccc2oc(-c3ccc(C(F)(F)F)cc3)nc2c1 (centres undefined)	-20%	i	?	18µM*
Fc1ccc(CN2CCC3(CC(Cc4ccccc4)=NO3)C2)cc1 (centres undefined)	?	i	4%[70.6 µM]	?
CC(C)c1noc([C@@H]2Cc3nc[nH]c3CN2C(=O)Nc2ccc(Cl)cc2)n1	89µM*	i	-3%[70.6 µM]	100µM*
CCOC(=O)C1CCCN(C(=O)c2nc3sccn3c2-c2ccncc2)C1 (centres undefined)	-13%	·	·	-5%
Cc1ccc(CNC(=O)C2CN(S(=O)(=O)c3cccnc3)CC23CCCCC3)o1 (centres undefined)	-11%	i	-15%	2%
Cc1ccc(CN2CCC3(CC2)CC(c2cccnc2)=NO3)cc1	?	i	-17%[70.6 µM]	79µM*!
C[S+](=O)([O-])Nc1cccc(Nc2ncc(-c3cccc(F)c3)c3c2OCC3)c1	32µM*	i	-28%[70.6 µM]	?
CS(=O)(=O)N[C@H]1CCN2C(=O)c3cc(-c4cccc(C(F)(F)F)c4)ccc3NC(=O)[C@@H]2C1	-4%	i	0%	5%
Cc1cc(Cl)ccc1S(=O)(=O)N1CC(c2nc(-c3ccncc3)no2)C1	?	i	13µM*	?
SMILES	3T3 cytotox	FLuc inh	NPR1 antag	HEK cytotox
CC(=O)N1CCC(NC[C@@H]2C=C(C)[C@H](Cc3nc4ccc(F)cc4[nH]3)C[C@H]2C(C)C)CC1	79µM*	i	-2%	?
O=c1c2c3c(nn2ccn1Cc1ccc(Cl)cc1)CCCC3	?	i	-15%	?
Cc1ccc(-n2nc(C)c([C@@H]3C=C[C@@H](NC(=O)c4cccs4)C3)c2C)cc1Cl	?	25µM*	-24%[70.6 µM]	?
CC(C)C[C@@H]1N[C@H](C(=O)N2CCCC2)Cc2cn(Cc3ccccn3)c3cccc1c23	?	i	2%[70.6 µM]	112µM*
CC(C)c1nc(C2Cc3ccccc3N2C(=O)C2CC2)no1 (centres undefined)	-27%	?	1%	-29%
COc1ccc(-c2cnc3n[nH]c(-c4ccc(F)cc4C)c3n2)cc1OC	28µM*	i	-11%[70.6 µM]	28µM*
Cc1ccsc1C(=O)Nc1ccc2ncnc(N3CCCCC3)c2c1	35µM*	i	?	32µM*
COc1ccc(-c2cc(-c3ccccc3O)cn3cncc23)cc1	?	i	-23%[70.6 µM]	100µM*
CCOC1CCOC2(CCN(C(=O)Nc3ccc(C)c(C)c3)CC2)C1 (centres undefined)	-20%	·	·	-28%
COCc1ccc2c(c1)c(OC(C)(C)C(=O)N1CCN(CCO)CC1)nn2Cc1cccnc1	35µM*	i	8%	i
Cc1ccccc1C(=O)N1CCC(N2C(=O)c3c(c(C)nn3-c3ccccc3)C2C)C1 (centres undefined)	?	·	·	45µM*
Cc1cc(C(=O)N2CCCC(c3noc(COc4ccccc4)n3)C2)nn1C (centres undefined)	?	i	2%	?
COCCNC(=O)[C@H]1C[C@H](Oc2ccccc2)CN1Cc1cccc(C)c1	-24%	i	0%	13µM*
Cc1nn(C)c2nc(-c3ccccn3)nc(N3CCC4(CC3)COC(=O)O4)c12	-4%	i	-1%	-10%
COc1ccc(CCN2CCC(CN(C)Cc3nc(C(C)C)cs3)CC2)cc1	?	i	3%	32µM*
COc1ccc(NC(=O)NC[C@H]2O[C@H](Cc3cc(-c4cccc(O)c4)on3)CC[C@@H]2O)cc1	-17%	?	11µM*	-16%
C[S+](=O)([O-])N1CCC(Cn2ccc3c(N4CCOCC4)nc(-c4cccc5[nH]ncc45)cc32)CC1	10µM*	i	-17%	?
COc1ccccc1-c1cccc(CN2CCCC(C(=O)NCc3cccc(F)c3)C2)c1 (centres undefined)	?	·	·	13µM*
O=C(Nc1ccc(Cl)cc1)N1CCN(c2ccc3nnc(C4CC4)n3n2)CC1	22µM*	·	·	35µM*
O=C(C1CC1)N1CCCC(c2nn(-c3ccc(F)cc3)c(=O)[nH]2)C1 (centres undefined)	-18%[138 µM]	i	0%[70.6 µM]	?
CCc1ccc(NC(=O)Cn2c(-c3ccc(F)cc3)nc(C)c(CCO)c2=O)cc1	-14%	i	2%	?
CC1(c2ccccc2)N(Cc2ccccc2C#N)C(=O)OC12CCN(C(=O)C1CCOCC1)CC2 (centres undefined)	?	i	0%	4%
O=C(Cc1cccc(F)c1)N1CC(Oc2cccc(-c3nc(-c4ccccc4)no3)c2)C1	35µM*	·	·	?
Cc1ccc2oc([C@H]3CCN(Cc4c[nH]c5ccccc45)C3)nc2c1	56µM*	i	?	32µM*
Cc1nn(-c2ccccn2)c(C)c1[C@@H]1C=C[C@@H](NC(=O)C2CCCCC2)C1	?	i	-8%[70.6 µM]	?
Cn1cc(-c2cnc3[nH]cc(CC(=O)Nc4ccc(N5CCOCC5)cc4)c3c2)cn1	-1%[138 µM]	i	5%[70.6 µM]	?
